Laboratory results: PubChem BioAssay AID1159580 (chemical genetic matrix, 2015)
The whole screen tested about 5,500 compounds, of which about 2,000 (36%) were called active. Roughly 18% stayed inconclusive and do not appear here. Rule as the data show it: active = normalized growth mostly below about 0.91 (no sharp cut-off); inconclusive = no clear call, values can overlap the other calls; inactive = mostly above about 0.92. Some of the results follow.

Test: chemical genetic growth profiling, strain panel (AID 1159580);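 also: tested at 20 µM; growth read once vehicle control cultures reached saturation at 30 °C; 1 = growth at the plate median or of vehicle wells; lower values mean less growth of the strain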
Conditions: growth OD

Measured: normalized growth

CN(C)CCOC(=O)C(c1ccccc1)C1(O)CCCC1 (centres undefined)
inactive: S. cerevisiae deletion strains, locus YJR075W, strain HOC1, active compounds read low 1.01 | S. cerevisiae deletion strains, locus YKL009W, strain mrt4, active compounds read low 1.02 | S. cerevisiae deletion strains, locus YKL068W, active compounds read low 1.01 | S. cerevisiae deletion strains, locus YKL085W, strain MDH1 (second series), active compounds read low 1.04 | S. cerevisiae deletion strains, locus YKL085W, strain MDH1, active compounds read low 1.04 | S. cerevisiae deletion strains, locus YKL160W, strain elf1, active compounds read low 0.988 | S. cerevisiae deletion strains, locus YKR001C, strain vps1, active compounds read low 1.03 | S. cerevisiae deletion strains, locus YKR026C, strain gcn3, active compounds read low 0.973 | S. cerevisiae deletion strains, locus YKR091W, strain srl3, active compounds read low 0.982 | S. cerevisiae deletion strains, locus YLL001W, strain dnm1, active compounds read low 0.957 | S. cerevisiae deletion strains, locus YLL026W, active compounds read low 0.985 | S. cerevisiae deletion strains, locus YLL041C, strain sdh2, active compounds read low 0.99 | S. cerevisiae deletion strains, locus YLR027C, strain aat2, active compounds read low 0.985 | S. cerevisiae deletion strains, locus YLR039C, strain RIC1, active compounds read low 1.04 | S. cerevisiae deletion strains, locus YLR058C, strain SHM2, active compounds read low 1.01 | S. cerevisiae deletion strains, locus YLR102C, strain apc9, active compounds read low 1 | S. cerevisiae deletion strains, locus YLR113W, strain HOG1, active compounds read low 1.01 | S. cerevisiae deletion strains, locus YLR221C, strain rsa3, active compounds read low 1.03 | S. cerevisiae deletion strains, locus YLR258W, strain gsy2, active compounds read low 1.01 | S. cerevisiae deletion strains, locus YLR262C, strain YPT6 (second series), active compounds read low 0.995 | S. cerevisiae deletion strains, locus YLR262C, strain YPT6, active compounds read low 1.05 | S. cerevisiae deletion strains, locus YLR268W, strain sec22, active compounds read low 1.01 | S. cerevisiae deletion strains, locus YLR320W, strain mms22, active compounds read low 1.02 | S. cerevisiae deletion strains, locus YLR330W, strain CHS5, active compounds read low 1 | S. cerevisiae deletion strains, locus YLR342W, strain FKS1 (second series), active compounds read low 0.999 | S. cerevisiae deletion strains, locus YLR342W, strain FKS1, active compounds read low 0.958 | S. cerevisiae deletion strains, locus YLR357W, strain rsc2, active compounds read low 0.962 | S. cerevisiae deletion strains, locus YLR370C, strain arc18, active compounds read low 0.995 | S. cerevisiae deletion strains, locus YLR371W, strain rom2, active compounds read low 1.01 | S. cerevisiae deletion strains, locus YLR384C, strain iki3, active compounds read low 0.985 | S. cerevisiae deletion strains, locus YLR418C, strain cdc73, active compounds read low 1.05 | S. cerevisiae deletion strains, locus YML016C, strain PPZ1, active compounds read low 1 | S. cerevisiae deletion strains, locus YML032C, strain rad52, active compounds read low 1 | S. cerevisiae deletion strains, locus YML120C, strain ndi1, active compounds read low 0.988 | S. cerevisiae deletion strains, locus YML124C, strain tub3, active compounds read low 1.01 | S. cerevisiae deletion strains, locus YMR058W, strain fet3, active compounds read low 0.991 | S. cerevisiae deletion strains, locus YMR078C, strain ctf18, active compounds read low 1.03 | S. cerevisiae deletion strains, locus YMR125W, strain sto1, active compounds read low 0.989 | S. cerevisiae deletion strains, locus YMR129W, active compounds read low 0.986 | S. cerevisiae deletion strains, locus YMR205C, strain PFK2, active compounds read low 0.993 | S. cerevisiae deletion strains, locus YMR223W, strain ubp8, active compounds read low 1.02 | S. cerevisiae deletion strains, locus YMR231W, strain pep5, active compounds read low 0.975 | S. cerevisiae deletion strains, locus YMR307W, strain GAS1, active compounds read low 1.06 | S. cerevisiae deletion strains, locus YNL067W, strain RPL9B, active compounds read low 1.02 | S. cerevisiae deletion strains, locus YNL071W, strain lat1, active compounds read low 1.01 | S. cerevisiae deletion strains, locus YNL153C, strain GIM3, active compounds read low 1.01 | S. cerevisiae deletion strains, locus YNL183C, strain NPR1, active compounds read low 0.944 | S. cerevisiae deletion strains, locus YNL209W, strain ssb2, active compounds read low 1.02 | S. cerevisiae deletion strains, locus YNL233W, strain BNI4, active compounds read low 1.01 | S. cerevisiae deletion strains, locus YNL248C, strain rpa49, active compounds read low 1.03 | S. cerevisiae deletion strains, locus YNL250W, strain rad50, active compounds read low 1.01 | S. cerevisiae deletion strains, locus YNL271C, strain bni1, active compounds read low 1.02 | S. cerevisiae deletion strains, locus YNL298W, strain CLA4, active compounds read low 1.03 | S. cerevisiae deletion strains, locus YNL307C, strain MCK1, active compounds read low 1.02 | S. cerevisiae deletion strains, locus YNL322C, strain KRE1 (second series), active compounds read low 0.985 | S. cerevisiae deletion strains, locus YNL322C, strain KRE1, active compounds read low 0.982 | S. cerevisiae deletion strains, locus YNR049C, strain mso1, active compounds read low 0.987 | S. cerevisiae deletion strains, locus YNR052C, strain pop2, active compounds read low 1.01 | S. cerevisiae deletion strains, locus YOL006C, strain TOP1, active compounds read low 1.04 | S. cerevisiae deletion strains, locus YOL012C, strain htz1 1.15 | S. cerevisiae deletion strains, locus YOL147C, strain pex11, active compounds read low 1.01 | S. cerevisiae deletion strains, locus YOR001W, strain rrp6, active compounds read low 0.97 | S. cerevisiae deletion strains, locus YOR061W, strain CKA2, active compounds read low 1.01 | S. cerevisiae deletion strains, locus YOR069W, strain VPS5, active compounds read low 1.01 | S. cerevisiae deletion strains, locus YOR070C, strain gyp1, active compounds read low 0.997 | S. cerevisiae deletion strains, locus YOR080W, strain dia2, active compounds read low 0.981 | S. cerevisiae deletion strains, locus YOR083W, strain WHI5, active compounds read low 0.952 | S. cerevisiae deletion strains, locus YOR106W, strain vam3, active compounds read low 0.993 | S. cerevisiae deletion strains, locus YOR136W, strain idh2, active compounds read low 1.02 | S. cerevisiae deletion strains, locus YOR144C, strain elg1, active compounds read low 1.01 | S. cerevisiae deletion strains, locus YOR184W, strain ser1, active compounds read low 1.02 | S. cerevisiae deletion strains, locus YOR231W, strain MKK1, active compounds read low 0.997 | S. cerevisiae deletion strains, locus YOR265W, strain rbl2, active compounds read low 0.998 | S. cerevisiae deletion strains, locus YOR270C, strain vph1, active compounds read low 0.957 | S. cerevisiae deletion strains, locus YOR290C, strain snf2, active compounds read low 1.02 | S. cerevisiae deletion strains, locus YOR316C, strain cot1, active compounds read low 1.02 | S. cerevisiae deletion strains, locus YPL051W, strain arl3, active compounds read low 1.02 | S. cerevisiae deletion strains, locus YPL055C, strain LGE1, active compounds read low 1.01 | S. cerevisiae deletion strains, locus YPL078C, strain atp4, active compounds read low 0.961 | S. cerevisiae deletion strains, locus YPL106C, strain sse1, active compounds read low 1.01 | S. cerevisiae deletion strains, locus YPL240C, strain hsp82, active compounds read low 1.01 | S. cerevisiae deletion strains, locus YPL241C, strain CIN2, active compounds read low 0.988 | S. cerevisiae deletion strains, locus YPL256C, strain CLN2, active compounds read low 0.984 | S. cerevisiae deletion strains, locus YPR119W, strain clb2, active compounds read low 1.01 | S. cerevisiae deletion strains, locus YPR141C, strain kar3, active compounds read low 1.03 | S. cerevisiae deletion strains, locus YPR163C, strain tif3, active compounds read low 1.02 | S. cerevisiae deletion strains, locus YPR167C, strain met16, active compounds read low 1.01 | S. cerevisiae deletion strains, strain wtn01, active compounds read low 1.01 | S. cerevisiae strains, strain wild type, active compounds read low 1
